Screens (PubChem)
PV pol inh = inhibitors of poliovirus RNA polymerase binding and polymerization; AID 588519; 0.66% of 150,000 active; poliovirus polymerase elongation, fluorescence polarization; active compounds read low; % elongation, % (compound at 16.7 µg/mL); in the data active means % elongation below about 90%
Target sequence (P03300 1749-2209 limits assumed): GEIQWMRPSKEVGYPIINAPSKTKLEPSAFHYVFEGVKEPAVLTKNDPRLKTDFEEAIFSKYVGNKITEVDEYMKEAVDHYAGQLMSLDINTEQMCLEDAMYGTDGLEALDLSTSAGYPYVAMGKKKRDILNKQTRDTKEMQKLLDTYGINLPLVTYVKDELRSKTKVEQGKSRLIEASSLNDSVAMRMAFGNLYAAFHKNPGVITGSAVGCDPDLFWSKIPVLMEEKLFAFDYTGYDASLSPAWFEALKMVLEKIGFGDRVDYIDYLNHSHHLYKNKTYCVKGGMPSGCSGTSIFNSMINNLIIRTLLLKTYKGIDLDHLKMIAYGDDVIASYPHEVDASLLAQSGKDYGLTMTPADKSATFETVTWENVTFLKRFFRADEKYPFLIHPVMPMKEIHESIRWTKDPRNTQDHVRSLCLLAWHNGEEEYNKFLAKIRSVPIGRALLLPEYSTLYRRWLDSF
MbtI inh = blocks the Mycobacterium tuberculosis siderophore enzyme MbtI; P9WFX0; purified MbtI enzyme, fluorescence intensity read-out; inhibition, % (concentration not given with the values); 0.89% of 100,000 active; AID 493033; in the data active means inhibition mostly above about 56%, no sharp cut-off; inactive means mostly below about 77%
MenB inh = Mtb MenB enzyme inhibition; P9WNP5; MenB enzyme assay, absorbance read-out; inhibition, % (no concentration beside the values); 0.43% of 100,000 active; AID 540299; in the data active means inhibition above about 21%, passing the limit was not always enough
Numbers without * were called inactive; / = no result given. A selection: hits, their analogues and other compounds. The true share with any hit is near 1.4%.

SMILES	PV pol inh	MbtI inh	MenB inh
CCN(CC)c1ccc(NC(=S)Nc2ccc(S(N)(=O)=O)cc2)cc1	102	63*	-19
COc1ccc(/C=N/c2nnc(-c3ccccc3)c(-c3ccccc3)n2)c(C(=O)O)c1OC	107	/	0
Cc1cc(C)c(C#N)c(=O)[nH]1	111	99	-19
COC(=O)C(C#N)=C(SC)SC	93	83*	26
CC1CCOP(=S)(N(C)C)O1 (centres undefined)	105	0	2
Cn1ncc(C(C#N)c2nc3ccccc3s2)c(Cl)c1=O (centres undefined)	140	57*	-266
CCCNCc1ccccc1	99	-2	32*
CCOC(=O)CSc1nc2nccnc2c(=O)n1CCc1ccccc1	102	-5	6
Cc1ccccc1NC(=O)CCC(=O)O	102	9	11
COc1ccc(CCNC(=O)CSc2nnc(C)s2)cc1OC	102	-1	-4
Nc1nc(NC(=O)CCC(=O)O)nn1-c1ccccc1	102	5	30*
O=c1[nH]c(NCCO)c(I)c(=O)[nH]1	/	68*	/
CCCC1NC(=S)N(c2ccccc2)N1 (centres undefined)	101	98*	7
C/C(=N\OCC(=O)Nc1ccc2c(c1)OCO2)c1cc2ccccc2o1	103	7	-34
CCOC(=O)C1CCN(c2c(C(=O)c3ccc(C)cc3)cnc3ccc(F)cc23)CC1	80*	/	/
COCCn1c(C)cc(C(=O)COC(=O)c2cc(OC)c(OC)cc2OC)c1C	107	12	0
COC(=O)C1=C(O)/C(=C\c2cccs2)N=C1C	101	16	-304
O=C(NCc1cccs1)c1csc(C2COc3ccccc3O2)n1 (centres undefined)	98	67	-21
Cc1cc(C(=O)Cn2cnc3sccc3c2=O)c(C)n1CC1COc2ccccc2O1 (centres undefined)	109	29	11
Nc1nc2ccc(SC(F)F)cc2s1	97	4	0
Cc1oc2c(c1C(=O)NCc1ccccc1)C(=O)c1ccccc1C2=O	101	13	-2
S=C=NCCn1ccc2ccccc21	102	93*	-77
O=C(Nc1ccccc1N1CCOCC1)c1cc(C2CC2)nn1-c1ccccc1	99	-32	-15
CCOc1ccc(/C=C/C(=O)Sc2ccc(Cl)cc2)cc1	109	/	-8
S=C(c1c[nH]c2ccccc12)N1CCCCC1	105	79*	-21
SMILES	PV pol inh	MbtI inh	MenB inh
CC(=O)Nc1nc(NC(C)=O)n(-c2ccccc2)n1	103	17	4
CN(C)c1ccc(/C=C(/NC(=O)c2ccccc2)C(N)=O)cc1	104	-2	-245
Clc1ccc(C2=NNC(=NCc3ccc4c(c3)OCO4)SC2)cc1	85*	47	-29
Cc1cc(OCCN)c(C(C)C)cc1Cl	100	6	-11
CCN(CC)c1ccc(NC(=S)NC(C)C)cc1	100	29	-10
CCN(C(=O)c1cn(CC(C)C)c(=O)c2cc(OC)c(OC)cc12)c1cc(OC)ccc1OC	101	/	/
COc1ccc(CNC(=O)C2CCCN(c3nnc(C)c4c(C)n(-c5ccc(C)cc5)nc34)C2)cc1 (centres undefined)	107	/	/
O=C(CSc1nncc(=O)[nH]1)NCc1ccccc1	99	11	1
CC(CS(=O)(=O)c1ccc2c(c1)NC(=O)C(C)S2)C(=O)N1CCc2ccccc21 (centres undefined)	103	-12	-23
Oc1cccc(-c2nc(-c3ccccc3)c3ccccn23)c1	89*	5	/
Cc1cc(C)nc(-n2ncc(Cl)c(Cl)c2=O)n1	104	-7	9
CCN(CC)c1nc(-c2cccs2)c(C(=O)c2ccc(N3C(=O)CCC3=O)cc2)s1	105	21	-26
OCCCNc1ncnc2sc(-c3ccccc3)cc12	98	107	-20
Cc1noc(C)c1S(=O)(=O)NC1CCCCCC1	101	-5	-14
COc1ccc(OC)c(S(=O)(=O)N2CCn3cccc3C2c2ccc(Cl)cc2Cl)c1 (centres undefined)	109	0	-10
C=CCn1c(C2COc3ccccc3O2)n[nH]c1=S (centres undefined)	100	98*	-22
Cc1cc(=O)n(CC(=O)Nc2ccc3c(c2)OCO3)c2c1c(C)nn2-c1cccc(F)c1	100	-15	7
Cc1ccc(C(=O)CCC(=O)Nc2nnc(C)s2)cc1	100	-4	4
O=C(COc1ccc(Cl)cc1Cl)Nc1nc2ccccc2[nH]1	104	-4	/
O=C(CSc1nc2ccccc2s1)NNc1ncnc2c1cnn2Cc1ccccc1	100	56*	6
O=C(O)CNC(=S)N(Cc1ccccc1)Cc1cccnc1	102	4	12
CC(C)(C)C(=O)Nc1scc(-c2cccs2)c1C(=O)O	106	/	-5
